The record followed here is PubChem BioAssay (NCATS).

Results filed as inconclusive are left out. A number with no mark means an inactive call. The source made the active and inactive calls. The call rests on the fitted dose curve; in most records, active means well fitted cell-killing curve with a large enough effect; inconclusive means small, poorly fitted or top-dose-only effect; inactive means flat fitted curve, though single readings scatter.
Potency means the concentration at half of the fitted maximal effect.

The nature of this assay: Cell Viability - LYMP2-007 (AID 979).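 Further: cells exposed to compound for 24 h before reading; nearly all actives have a fitted effect of over 60% in size.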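 On activity change, negative = cytotoxicity: 0% = DMSO only and the negative end = 92 µM tetraoctylammonium bromide.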 Conditions: LYMP2-007 lymphoblastoid cell viability; series mostly up to 92.2 µM; activity change, negative = cytotoxicity: at the top concentration. The text has this:
NIH Chemical Genomics Center [NCGC]
NIH Molecular Libraries Screening Centers Network [MLSCN]
National Institutes of Environmental Health Sciences [NIEHS]
National Toxicology Program [NTP]
We have developed a 1536-well cell-based assay for quantitative high throughput screening (qHTS) against a number of cell lines to determine in vitro cytotoxicity of small molecules. This particular assay uses a human lymphoblastoid cell line (LYMP2-007) purchased from Coriell Institute for Medical Research.
NCGC Assay Protocol Summary:
The CellTiter-Glo luminescent cell viability assay (Promega) is a homogeneous method to measure the number of viable cells in culture. The end point readout of this assay is based on quantitation of intracellular ATP, an indicator of metabolic activity, using the luciferase reaction. Luciferase catalyzes the oxidation of beetle Luciferin to oxyluciferin and light in the presence of ATP. The luminescent signal is proportional to amount of ATP present.
Using the CellTiter-Glo luminescent cell viability assay, the amount of cellular ATP was measured in the lymphoblastoid cell line with complete culture medium following compound treatment for 24 hours. The assay was performed in opaque white Kalypsys 1536-well plates. In the screen, tetraoctylammonium bromide was used as positive control. Library compounds were measured for their ability to cause acute toxicity in the cell line, as reflected by a decrease in intracellular ATP levels, in a concentration-dependent manner. […] AC50 values were determined from concentration-response data modeled with the standard Hill equation.
qHTS protocol for CellTiter Glo lymphoblastoid cellular assay
[Step] [Parameter] [Value] [Description]
1. Reagent; 5 uL; 2500 lymphoblastoid cells/well
2. Time; 5 hr; 37 C incubation
4. Controls; 23 nL; Tetraoctylammonium bromide 6.4pM to 92 uM
5. Time; 24 hr; 37 C incubation
6. Reagent; 5 uL; CellTiter Glo reagent
7. Time; 30 min; Room Temperature
8. Detection; Luminescence; Viewlux plate reader
Keywords: cell viability, cytotoxicity, lymphoblastoid cell line, luminescence, NTPHTS, NTPHTS_NCGC, NIEHS, DSSTox, MLSMR, MLSCN, NIH Roadmap, qHTS, NCGC
In the case of `CCCCC1C(=O)N(c2ccccc2)N(c2ccccc2)C1=O`, the “activity change, negative = cytotoxicity” value is -6.71%.
The same measure, in the same setting: the result for `CCCNC(=O)NS(=O)(=O)c1ccc(Cl)cc1` reads -3.21%; that for `CCn1cc(C(=O)O)c(=O)c2ccc(C)nc21`, -0.127%; that for `CC(=O)c1ccc(S(=O)(=O)NC(=O)NC2CCCCC2)cc1`, -17.8%.
Take `O=c1c(-c2ccc(O)cc2)coc2cc(O)ccc12`: the “activity change, negative = cytotoxicity” value is -20%.
Same read-out and setting: next, `CN(C)CCC(c1ccccc1)c1ccccn1` (stereo not drawn): 1.68%.
Same read-out and setting: the result for `O=c1[nH]cnc2c1ncn2[C@H]1CC[C@@H](CO)O1` reads -5.66%; that for `O=c1c(O)c(-c2ccc(O)cc2)oc2cc(O)cc(O)c12`, -14.8%.
Same read-out and setting: next, `CC(=O)O[C@]1(C(C)=O)CC[C@H]2[C@@H]3C=C(Cl)C4=CC(=O)[C@@H]5C[C@@H]5[C@]4(C)[C@H]3CC[C@@]21C`: -12.5%.
Turning to `CC1=C(/C=C/C(C)=C/C=C/C(C)=C/C(=O)Nc2ccc(O)cc2)C(C)(C)CCC1`, the Potency was 39.8 µM (active).
`O=C(O)Cc1cccc2ccccc12`: the “activity change, negative = cytotoxicity” value was -1.24%.
Same read-out and setting: the result for `O=C1NC(=O)C(c2ccccc2)(c2ccccc2)N1` reads -13%.
Consider `CC/C(=C(\c1ccccc1)c1ccc(OCCN(C)C)cc1)c1ccccc1`, for which the Potency is 50.1 µM (active).
